Compounds with a hit are over-represented: about 13% of the library has one in this group of screens.
MARV entry inh – inhibitors of Marburg virus binding or cell entry; Marburg virus pseudotyped entry inhibition, cell reporter; Potency, µM (doses to about 37.8 µM), for inactives: at the highest dose activity change, negative = inhibition, hits mostly inhibitors; 300,000 tested, 1.8% active; AID 540276; calls by dose curve; tested in HEK293 cells; further: potency means the concentration at half of the fitted maximal effect; on the % scale 0 is the no-effect control and ±100 the full control effect
FMDV inh – antivirals against foot and mouth disease virus; 410,000 tested, 1.2% active; Potency, µM (highest dose often 57.9 µM), without a hit: top-dose activity change, negative = inhibition, usual class: inhibitors; FMDV antiviral cell-based qHTS; calls by dose curve; tested in HEK293T cells; further: read-out not given here; potency means the concentration at half of the fitted maximal effect; on the % scale 0 is the no-effect control and ±100 the full control effect; nearly all actives have a fitted effect of over 45% in size
CHX counter – counter-screen for Shiga toxin inhibitors: cycloheximide protein synthesis inhibition | AID 2314 | 300,000 tested, 12% active | cell reporter, cycloheximide protein synthesis inhibition counterscreen | max response, %; in the data active means max response mostly above about 13%, no sharp cut-off; inactive means mostly below about 14%; further: read at 38.3 µM for the half of the compounds with a filed dose; 0% is about no effect
Lassa entry inh – Lassa virus entry inhibition; Potency, µM (titrated, usually from 37.9 µM), without a hit: top-dose activity change, negative = inhibition, usual class: inhibitors; AID 540256; Lassa virus pseudotype entry inhibition, cell reporter; 300,000 tested, 1.2% active; calls by dose curve; tested in HEK293 cells; further: potency means the concentration at half of the fitted maximal effect; on the % scale 0 is the no-effect control and ±100 the full control effect; nearly all actives have a fitted effect of over 50% in size
Shiga inhibitor – blocks Shiga toxin action in Vero cells. Vero cells, Shiga toxin protein synthesis inhibition reporter. inhibition, % at 38.7 µM. 290,000 tested, 9.2% active; in the data active means inhibition mostly above about 28%, no sharp cut-off; inactive means mostly below about 43%; further: 0% is about no effect
HCV inhibitor – HCV inhibition; Potency, µM (titrated, usually from 41.8 µM), inactives show at the highest dose activity change, negative = inhibition, usual class: inhibitors; 340,000 tested, 3.4% active; Huh7.5.1 HCVcc-Cre infection, luciferase reporter, 44 h; AID 651820; active means well fitted inhibition curve with a large enough effect; inconclusive means small, poorly fitted or top-dose-only effect, or another doubt; inactive means no such curve, though single readings can be large or run the other way; further: potency means the concentration at half of the fitted maximal effect; on the % scale 0 is the no-effect control and ±100 the full control effect
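Compounds are dispensed onto cells plated 4 h earlier at 1,000 per well, with HCVcc-Cre virus (about 0.5 moi) added next. Following 44 h of culture, luminescent signal is measured for 15 sec after 15 min with substrate at room temperature.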
Starred values were filed as active, the others as inactive; ? = inconclusive; · = no result given; [ ] = another dose, or the depositor's remark.

SMILES	MARV entry inh	FMDV inh	CHX counter	Lassa entry inh	Shiga inhibitor	HCV inhibitor
CCNc1ccc(S(=O)(=O)NCCN(C)C)cc1[N+](=O)[O-]	·	-17.2%	2.1	·	-18.3	-3.7%
COc1ccc(-c2csc(NC(=O)CSCc3c(C)noc3C)n2)cc1OC	?	39.8µM*	-2.2	11.2µM*	-4.4	?
CSc1ccc(NC(=O)NCc2cccnc2)cc1	?	67.2%	27.7*	?	39.0*	-13.9%
CNCCc1cnc(CCC(c2ccccc2)c2ccccc2)[nH]1	5.8µM*	·	·	?	·	·
Cc1ccc(Nc2nc(-c3ccc(S(=O)(=O)N4CCOCC4)cc3)cs2)cc1	?	?	·	-28.7%	·	?
CC1(C)CC(=O)C(CC2CCCCC2=O)C(=O)C1 (stereo unspecified)	21.7%[46.1 µM]	-12.1%	-1.3	?	7.7	14.4%
Cc1cccc(Nc2nnc(SCC(=O)Nc3ccccc3[N+](=O)[O-])s2)c1C	?	?	26.7*	?	42.8	?
O=c1c(-c2ccc(O)cc2)coc2cc(OC3OC(CO)C(O)C(O)C3O)ccc12 (stereo unspecified)	15.0%	46.4%	19.8*	7.2%	42.5*	22.9%
COc1ccc(-c2csc(C3=C(O)CN(Cc4ccc(Cl)cc4)C3=N)n2)cc1OC	-1.1%	-6.8%	-5.3	-19.0%	-19.0	11.2µM*
CC(/C=C1\SC(=O)N(CC(=O)Nc2ccc(O)cc2)C1=O)=C\c1ccccc1	-18.7%	-5.7%	29.1	-23.8%	40.4*	?
COc1cc(/C=N\NC(=O)c2ccc(-c3ccccc3)cc2)cc(Br)c1O	?	-6.2%	0.9	-5.6%	-24.7	?
COc1ccc(OCc2cc(C(=O)NC3CCOCC3)no2)c2ccccc12	17.8%[46.1 µM]	8.2%	22.1*	0.7%[46.1 µM]	18.4	?
O=S(=O)(Cc1ccc(Cl)cc1)Nc1ccc(Cl)cn1	?	2.9%	11.1	10.4%	25.1*	18.0%
COc1ccccc1C(=O)NNC(=O)Cc1ccccc1	3.3%[46.1 µM]	17.8%	1.4	6.8%[46.1 µM]	15.0	5.7%
CCC(C)(C)C1CCc2[nH]nc(C(=O)N/N=C(\C)c3ccco3)c2C1 (stereo unspecified)	?	0.0%	61.0*	?	106.7*	?
COC(=O)c1c(C)[nH]c(C(=O)/C=C/c2ccccc2Cl)c1C	·	19.8%	60.6*	·	104.7*	-12.8%
CCOc1ccccc1OCC(=O)NC1CCCCC1	3.0%	-2.1%	9.1	3.5%	4.2	-16.7%
CC(=O)Nc1ccc([N+](=O)[O-])c(CS(=O)(=O)c2ccc(C)cc2)c1[N+](=O)[O-]	5.4%[46.1 µM]	-16.2%	7.0	-21.4%	-7.6	13.5%
O=C(O)c1cc(N/N=C/c2c(O)ccc3ccccc23)ccc1Cl	17.4%[46.1 µM]	-21.5%	63.4*	?	160.1*	10.4%
CCCN1C(=O)/C(=C2\SC(N3CCCCC3)=NC2=O)c2ccccc21	?	17.7%	46.1*	?	68.1*	?
CN(C)CCCN1c2ccccc2CCc2ccc(Cl)cc21	11.2µM*	0.0%	-4.2	?	-16.2	?
COc1ccc(/C=N/N2C(C)CCCC2C)cc1OC (stereo unspecified)	?	9.9%	6.1	-7.4%	18.8	23.0%
COc1ccc(N(C(=O)Cn2nnc3ccccc32)C(C(=O)NCc2ccco2)c2ccc(C)o2)cc1 (stereo unspecified)	-20.8%[46.1 µM]	4.4%	30.3*	?	29.2	1.2%
COc1ccccc1N1CCN(C(=O)c2ccc([N+](=O)[O-])s2)CC1	-3.2%	?	5.4	-4.5%	2.6	?
CCc1ccc(C(=O)CC2(O)C(=O)N(CN3CCOCC3)c3ccccc32)cc1 (stereo unspecified)	?	27.2%	19.0*	4.4%	29.8	12.8%
SMILES	MARV entry inh	FMDV inh	CHX counter	Lassa entry inh	Shiga inhibitor	HCV inhibitor
Cc1ccc(Cn2ncc3c(N4CCN(CC#N)CC4)ncnc32)cc1	?	31.6µM*	9.3	-23.8%	-13.3	?
O=C(NCCc1cccs1)C1CC(c2ccccc2[N+](=O)[O-])=NO1 (stereo unspecified)	·	71.2%	16.4*	·	74.1*	17.0%
CC(C)(C)c1ccc(C(=O)/C=C2\NC(=O)CS2)cc1	-19.5%[46.1 µM]	-56.7%	26.3*	?	48.8	-16.2%
O=C1N=C(N2CCCCC2)S/C1=C/C1=Cc2ccccc2OC1	?	24.6%	37.0*	?	76.1*	-20.0%
CC1(C(=O)NS(=O)(=O)Cc2cccc(Cl)c2)CCN1C(=O)Cc1ccc(-c2ccccc2)cc1 (stereo unspecified)	·	-3.5%	·	·	·	·
C=CCc1ccc(OC(=O)c2ccccc2)c(OC)c1	·	38.2%	24.2*	·	21.8	19.5%
C=CCn1c(SCC(=O)Nc2ccccc2F)nc2ccccc2c1=O	·	-20.0%	-0.3	·	-10.7	-0.5%
COc1ccc(CNC(=O)Cn2ncn3cccc3c2=O)cc1	·	·	25.9*	·	29.6	·
CCOc1ccc(NC(=O)C2C(c3ccccc3)C2(Cl)Cl)cc1 (stereo unspecified)	21.0%[46.1 µM]	-7.4%	21.0*	-26.2%[46.1 µM]	41.7*	-26.8%
CCc1ccc(CNC(=O)C(C)n2ccc3cc(S(=O)(=O)N4CCCCCC4)ccc32)cc1 (stereo unspecified)	·	29.3%	·	-17.2%[46.1 µM]	·	·
Cc1noc(C)c1CCC(=O)N1CCCC(CCC(=O)NCc2ccc(F)c(F)c2)C1 (stereo unspecified)	·	-1.4%	19.3*	·	13.9	29.0%
Cc1c(C(=O)/C=C/N(C)C)nnn1-c1ccc(Cl)cc1Cl	7.8%[46.1 µM]	-5.8%	13.5	-0.8%[46.1 µM]	57.6*	-44.5%
COc1cc(/C=N/N=C2/NC(=O)C(Cc3ccc(F)cc3)S2)ccc1O (stereo unspecified)	?	3.1%	33.6*	?	84.5*	1.9%
COc1cccc2cc(-c3n[nH]c(=S)n3C)oc12	0.1%	-0.2%	-1.6	-9.0%	10.6	-2.8%
C=CCn1c(COc2ccc(Cl)cc2)nnc1SCc1ccc(C#N)cc1	?	-4.8%	-2.6	?	22.9	?
O=C(O)c1cc(Cl)c(Cl)cc1C(=O)N1CCOCC1	15.8%	7.5%	-1.3	30.0%	-20.4	20.4%
COc1ccc2[nH]cc(C(=O)CNc3nc(C)cs3)c2c1	6.6%	44.1%	36.1*	?	141.0*	-16.4%
Cc1cccc(CN2CC34CCC(CC3S2(=O)=O)O4)c1 (stereo unspecified)	·	·	8.6	·	10.1	·
c1csc(-c2csc3nc(CN4CCOCC4)nc(NCc4ccc5c(c4)OCO5)c23)c1	18.3µM*	?	7.6	-13.3%	1.0	?
COc1ccc(CNC(=O)CN(CCC(C)C)S(=O)(=O)c2ccc3c(c2)OCCO3)cc1	-3.0%	3.3%	-2.7	-2.4%	9.2	-13.8%
COc1ccc(CCNC(=O)Nc2ccccc2[N+](=O)[O-])cc1	26.3%[46.1 µM]	37.9%	36.6*	5.1%	67.4*	-8.0%
CC1OC(OC2CCC3(C)C(CCC4C3CC(O)C3(C)C(C5=CC(=O)OC5)CCC43O)C2)CC(O)C1OC1CC(O)C(OC2CC(O)C(OC3OC(CO)C(O)C(O)C3O)C(C)O2)C(C)O1 (stereo unspecified)	·	·	-7.4	·	-15.2	·
Cc1cccc(OCCCC(=O)Nc2ccc(N(C)C)cc2)c1	5.5%	56.5%	84.2*	18.7%	121.9*	-4.7%
Cn1c2ccccc2c2cc(/C=N/NC(=O)c3ccc(N)cc3)ccc21	?	-20.0%	12.6	?	24.0	11.2µM*
Oc1nc(Nc2cccc(Cl)c2)sc1/C=C1\C=Nc2ccccc21	?	?	-2.1	?	-5.2	-23.4%
Cc1snc(S(=O)(=O)Cc2c(Cl)cccc2Cl)c1C#N	5.8%	24.7%	-1.1	2.3%	-3.7	-3.1%

Bioassay records: PubChem, National Center for Advancing Translational Sciences (NCATS)
